In PubChem BioAssay AID602449 (Sanford-Burnham Center for Chemical Genomics, 2012) one finds inhibition data, which are given here for 96 compounds.

Hit rate of the full screen: of about 360,000 compounds, about 5,000 (1.4%) were called active. The entries come from a sample that favours actives as a whole. A number with no mark means an inactive call.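 Rule for the calls: active = inhibition of 50% or more, scaled per plate between neutral and stimulator controls; inactive = the rest.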

By inhibition is commonly meant the drop in the measured response relative to a control, in per cent.

The nature of the experiment: blockers of Ca2+-induced mitochondrial swelling – biochemical, isolated mouse mitochondria, absorbance, primary screen (AID 602449).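 Note: 0% = DMSO wells given calcium and 100% = 1 mM EGTA wells.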 As to conditions: 30 min, at 10 µM, active compounds read high.
On to `CCc1nn(CC(=O)N2CCN(CC)CC2)c(=O)c2cccn12`, for which the inhibition is -0.4%.

For `COc1ccc(N(Cc2ccc(N(C)C)cc2)C(=O)c2ccc(S(C)(=O)=O)cc2)cc1`, the inhibition was 0.5%.

With `CCNCCC(=O)N1c2ccccc2Sc2ccc(NC(=O)OCC)cc21`, the inhibition was 75.6% (active). The value for `O=C(Oc1ccccc1Cl)c1ccc(N2CCOCC2)c([N+](=O)[O-])c1` was 9.1%; that for `CCCC[C@@H]1CN=C(N)N1CCCC` was 1.3%. The value for `Cc1ccc(-c2noc(CCC(=O)Nc3ccccc3N3CCN(C)CC3)n2)cc1` was 79.9% (active). Consider `CCc1cc2c(N3CCN(c4nnc(CC)s4)CC3)ncnc2s1`, for which the inhibition is 58.3% (active). The result for `O=C(CCN1CCc2ccccc2C(O)(c2ccccc2)C1)c1ccc2c(c1)OCCO2` (stereo unspecified) reads 2.6%; that for `Cc1cc(C)c(C#N)c(SCC(=O)N(CC(C)C)C2CCS(=O)(=O)C2)n1` (stereo unspecified), -1.7%. The value for `CCOCCCNC(=O)C1(O)c2cc(Br)ccc2NC(=O)N1c1ccc(C)c(C)c1` (stereo unspecified) was 0.7%; that for `COc1cnc(SCc2ccc(Cl)c(Cl)c2)nc1Cl` was 0.4%. The value for `COc1ccccc1C1C(C#N)=C(N)Oc2c1c(-c1ccccc1)nn2-c1ccccc1` (stereo unspecified) was 43.7%; that for `Nc1nc(SCC(=O)Nc2ccc(Cl)cc2C(F)(F)F)n[nH]1` was 0.2%; that for `CCOc1ccc(C(O)Cn2c(=N)n(CCN3CCCCC3)c3ccccc32)cc1` (stereo unspecified) was 3.5%.

On to `O=C(NCCc1ccccc1)C1CC1`, for which the inhibition is -0.4%.

Consider `CC(=O)Nc1ccc(NS(=O)(=O)c2cc(C)sc2C)cc1`, for which the inhibition is 0.5%. The value for `COc1cc(NC(=S)NCc2ccco2)c(OC)cc1Cl` was 1.7%; that for `O=C(CSc1nc(C2CC2)nc2ccccc12)Nc1cccc(O)c1` was -0.4%. Turning to `O=C(Nc1cccc(F)c1)c1coc(=O)c(Br)c1`, the inhibition is 92.1% (active). The value for `N#Cc1cc([N+](=O)[O-])ccc1NC(=O)COC(=O)c1cnccn1` was -1.8%.

Take `O=C(Nc1cccc(F)c1)NC1CCCCCCC1`: the inhibition is 46.7%. Turning to `CCOC(=O)c1oc2c(CN3CCN(C)CC3)c(O)ccc2c(=O)c1-c1ccc(Br)cc1`, the inhibition was 9.1%. The result for `CCC(C)(C)c1ccc(Oc2ccc(NC(=O)COC(=O)C3=COCCO3)cc2)cc1` reads 79.2% (active).

As for `CCCCn1c(N)c(N(CCC(C)C)C(=O)c2ccc([N+](=O)[O-])o2)c(=O)[nH]c1=O`, the inhibition was -0.3%.

In the case of `O=C(O)c1cc(S(=O)(=O)NC2CCCc3ccccc32)ccc1O` (stereo unspecified), the inhibition was 0.3%. The value for `O=C(Nc1ccc(N2C(=O)c3cccc4cccc(c34)C2=O)cc1)c1ccc(N2CCCCC2)c([N+](=O)[O-])c1` was 1.1%.

As for `CCOC(=O)CSc1nc(C)c(Oc2ccc(Cl)cc2Cl)c(=O)[nH]1`, the inhibition is 2.7%. The result for `COc1cccc(-c2cnc3c(NC(C)=O)cc(-c4cc(F)ccc4OC)cn23)c1` reads -0.3%; that for `CC(C)S(=O)(=O)c1csc(NC(=O)Nc2ccc(Cl)cc2)c1Cl`, 88.8% (active). The result for `Cc1cc(C)c(NC(=O)CSc2nc3ccncc3[nH]2)c(C)c1` reads -1.3%; that for `CC[C@H]1OC(=O)[C@H](C)[C@@H](O[C@H]2C[C@@](C)(OC)[C@@H](O)[C@H](C)O2)[C@H](C)[C@@H](O[C@@H]2O[C@H](C)C[C@H](N(C)C)[C@H]2O)[C@](C)(O)C[C@@H](C)[C@@H]2N[C@@H](COCCOC)O[C@H]([C@H]2C)[C@]1(C)O`, -2.3%. For the compound `COCCn1c(CN2CCC(Cc3ccccc3)CC2)nc2c1c(=O)n(C)c(=O)n2C`, the inhibition is 83.7% (active).

With `S=C(Nc1ccccc1)Nc1ccc2ccccc2c1`, the inhibition was 67.5% (active).

As for `CCCOc1ccc(Cc2c(Cl)nc(SC)nc2NC)cc1`, the inhibition was 95.3% (active).

With `Cn1c(=O)c2cc(NC(=O)NCCc3cccs3)ccc2n1Cc1cccc(C(F)(F)F)c1`, the inhibition was 3.3%. The result for `CCCc1ccc(OCCNC(=O)c2ccccc2Br)cc1` reads 0.4%; that for `CCC(C(=O)OC)n1cnc2scc(-c3ccc(C)cc3)c2c1=O` (stereo unspecified), 0.8%. The result for `COc1ccc(S(=O)(=O)N2CCN(CC(=O)NCC3(N4CCOCC4)CCCCC3)CC2)cc1` reads 0.2%; that for `O=C(Nc1ccccc1)Nc1nc2ccccc2s1`, 96.5% (active); that for `COc1ccc(N(CC(=O)N2CCOCC2)S(=O)(=O)c2ccccc2)cc1Cl`, 1.3%.

In the case of `CCCN(Cc1cc2cccc(C)c2[nH]c1=O)S(C)(=O)=O`, the inhibition is -1.3%. For `CC(Sc1nnc(C2CC2)n1C1CC1)C(=O)Nc1ccc(C(N)=O)cc1` (stereo unspecified), the inhibition is 0.5%. The value for `C=C(C)Cn1c(N2CCN(CC)CC2)nc2c1c(=O)[nH]c(=O)n2C` was -0.4%; that for `Cc1nc(C)c2c(c1C(F)(F)F)-c1ccccc1C2(F)F` was -0.4%; that for `O=C(c1ccccn1)c1ncc(C(F)(F)F)cc1Cl` was -0.8%.

For the compound `O=C(NNC(=S)NC(=O)c1cn(-c2ccccc2)nc1-c1ccccc1)c1ccncc1`, the inhibition was 2.2%. On to `CN[C@H](C(=O)NC[C@H]1O[C@@H](n2cnc3c(N)ncnc32)[C@H](O)[C@@H]1O)[C@@H](C)OCc1ccccc1`, for which the inhibition is -0.1%. The value for `Cc1ccc(CN(CC(=O)NCC2CCCO2)S(=O)(=O)c2ccc(C)cc2)cc1` (stereo unspecified) was 0.1%; that for `COc1ccc(NC(=O)c2cccc(Cl)c2)c[n+]1[O-]` was 1.1%.

In the case of `CCN(CC(=O)Nc1c(F)cccc1F)C(=O)c1cnc(C)cn1`, the inhibition is 1.7%. The result for `C[C@H](NS(=O)(=O)c1ccc(Cl)cc1)C(=O)OCC(=O)N1CCOCC1` reads 1.4%. The result for `CCCCOC(=O)c1[nH]c(C)c(C(=O)OC)c1C` reads 1.6%; that for `O=C(Cc1c(F)cccc1Cl)Nc1ncc([N+](=O)[O-])s1`, 61.9% (active); that for `O=C(NC1(C(F)(F)F)NC(=O)N(Cc2cccnc2)C1=O)c1ccccc1Cl` (stereo unspecified), 1%. The value for `O=C(COc1ncnc2ccccc12)NC(=O)NCc1ccccc1` was -0.1%; that for `CCCN=C1NC(=O)C(CC(=O)NCCc2ccc(OC)c(OC)c2)S1` (stereo unspecified) was -0.3%. Turning to `C/C(=N\NC(=O)c1ccc(C)cc1)C1C(=O)c2ccccc2C1=O`, the inhibition was 57.8% (active). The result for `Cc1cccc(NC(=S)N2CCC(c3nc4ccccc4s3)CC2)c1` reads 3%; that for `COC(=O)C1(C)NC(c2ccccc2OC)C2C(=O)N(c3ccccc3)C(=O)C21` (stereo unspecified), 1.1%; that for `O=S(=O)(Nc1ccccc1N1CCOCC1)c1ccc(Cl)s1`, -0.7%. The result for `Cc1cc(C(=O)OCC(=O)Nc2nnc(C(C)C)s2)c2ccccc2n1` reads 22.9%; that for `Cc1ccc(NC(=O)NNC(=O)c2sccc2-n2cccc2)cc1`, 1.7%. The result for `COc1ncnc2c1N=C1CC(C)(C)CC(N)=C1S2` reads 0.5%. For the compound `COCCn1c(CN(Cc2ccccc2)Cc2ccccc2)nc2c1c(=O)n(C)c(=O)n2C`, the inhibition is 0.9%. The value for `COc1ccc(C(=O)O)cc1S(=O)(=O)NC1CCN(Cc2ccccc2)CC1` was -1%. The value for `CC1=C/C(=N\OS(=O)(=O)c2ccccc2)C=CC1=O` was 103% (active); that for `O=S(=O)(c1ccccc1)N1CCC(c2ccccc2)CC1` was 1.4%. The result for `CCc1cc(C(=O)OC)c(NC(=O)CC2Sc3ccc(C(F)(F)F)cc3NC2=O)s1` (stereo unspecified) reads 3.8%; that for `CCN(CC)CCNCC(=O)Nc1ccc(Oc2ccccc2)cc1`, 1.8%.

Regarding `Cc1onc(-c2ccccc2)c1C(=O)NNC(=S)NC(=O)c1ccc(F)cc1`, the inhibition was 90.1% (active). Consider `COc1ccc(N2CCN(C(=O)CCc3nc(-c4ccc(C)cc4)no3)CC2)cc1`, for which the inhibition is -0.2%.

For `O=C(Nc1cccc(Br)c1)C1CC(=O)N(C2CCCC2)C1` (stereo unspecified), the inhibition was -0.1%. The value for `CCC(C(=O)NCc1ccccc1)n1c(Cc2cc(F)cc(F)c2)nc2ccccc21` (stereo unspecified) was 2.2%; that for `O=C(CN1CCN(C(=S)NC2CCCC2)CC1)Nc1ccc(Oc2ccccc2)cc1` was 5.8%; that for `COc1ccc(CCNc2cc(N3CCN(C(=O)c4ccccc4OC)CC3)ccc2[N+](=O)[O-])cc1OC` was 55.3% (active). The value for `CCCCOC(=O)CCCc1ccc([N+](=O)[O-])cc1[N+](=O)[O-]` was 1.5%. The value for `COc1ccc(S(=O)(=O)NCCOc2ccccc2)cc1F` was 0.7%; that for `Cc1cc(C(=O)CSc2nc(N)cc(=O)[nH]2)c(C)n1CCc1ccc(Cl)cc1` was -9%; that for `Cc1c(C)c(C)c(S(=O)(=O)N2CCC3(CC2)OCCO3)c(C)c1C` was -0.6%. In the case of `CCCc1cc(=S)n2c([nH]c3ccccc32)c1C#N`, the inhibition was 94.4% (active). Consider `Cc1ccccc1N1CC(C(=O)Nc2ccc(S(=O)(=O)N3CCCC3)cc2)CC1=O` (stereo unspecified), for which the inhibition is -2.9%. The result for `CN(C)Cc1c(C#N)c2ccccc2n1C` reads -1.4%; that for `CN(C)S(=O)(=O)c1cccc(NC(=O)Cc2ccsc2)c1`, 0.2%. The value for `COCCNC(=S)N1CCC(NC(=O)C23CC4CC(CC(C4)C2)C3)CC1` was -2.3%; that for `Cc1cc(C)cc(OCC(=O)O/N=C(\N)Cc2ccc([N+](=O)[O-])cc2)c1` was 3.2%. The result for `N#Cc1c(-c2ccccc2)nc(SCc2cccc(C(F)(F)F)c2)[nH]c1=O` reads 49.1%. As to `CCOC(=O)C1=C(CC)Nc2ccccc2N=C1N`, the inhibition is 1.2%. The value for `O=C(C/C(=N\NC(=O)c1ccccc1Br)C(F)(F)F)c1cccs1` was 59.2% (active); that for `CC(=O)c1cccc(NC(=S)N2CCN(S(C)(=O)=O)CC2)c1` was 0.1%; that for `CCOC(=O)c1ccc[n+](CC(=O)Nc2ccccc2OC(F)F)c1` was -3.5%.

Turning to `COc1ccc(S(=O)(=O)N2CCC(C(=O)NCCC(=O)Nc3ccccc3OC)CC2)cc1`, the inhibition is 1%. The value for `S=C(Nc1cccc(Cl)c1)Nc1ccc2c(c1)OCCO2` was 53.6% (active). The value for `CC(C)C[C@H](NC(=O)C1CC(=O)N(c2ccc3c(c2)OCCO3)C1)C(=O)NC1CCCC1` (stereo partly specified) was -0.1%; that for `NS(=O)(=O)c1ccc(NC(=S)N2CCCC2)cc1` was -0.2%; that for `Cc1cc(C(=O)O)c(S(C)(=O)=O)s1` was 0%. The result for `CC1CC(C)CN(CCOc2cccc3ccccc23)C1` (stereo unspecified) reads -1.7%.
